Experiment [1] can be described thus: qHTS assay to identify aromatase inhibitors - cell viability counter screen (AID 743084).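 Note: cells stimulated with testosterone during compound exposure; nearly all actives have a fitted effect of over 55% in size.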 A general note: qHTS replaces the single test concentration by a dilution series.
Experiment [2] deals with Aryl hydrocarbon receptor (Homo sapiens) (UniProt P35869). Description: qHTS assay to identify small molecule that activate the aryl hydrocarbon receptor (AhR) signaling pathway (AID 743085).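 For activation: HG2L7.5c1 human HepG2 liver cells with stably integrated DRE-driven firefly reporter; series mostly up to about 70 µM.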 Note: nearly all actives have a fitted effect of over 15% in size. Note: potency is the fitted concentration of half-maximal effect. In outline: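 Compounds were tested in HepG2 hepatocellular carcinoma cells harbouring a stably integrated luciferase gene under control of 20 DREs. Increased reporter signal after 24 h treatment at 37C was taken as AhR activation.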

Experiment [3] can be described thus: qHTS assay to identify small molecule that activate the aryl hydrocarbon receptor (AhR) signaling pathway - cell viability counter screen (AID 743086).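 Note: HepG2 liver cells carrying the AhR DRE luciferase reporter; series mostly up to about 70 µM; nearly all actives have a fitted effect of over 45% in size.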 In outline:
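HepG2-AhR-luc (HG2L7.5c1) cells, 4000/well, treated 24 h at 37 C with compound; viability measured as CellTiter-Fluor fluorescence after 30 min in the same wells as the luciferase read.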

Experiment [4] concerns the target Peroxisome proliferator-activated receptor gamma (Homo sapiens) (UniProt P37231). Description: qHTS assay to identify small molecule agonists of the peroxisome proliferator-activated receptor gamma (PPARg) signaling pathway (AID 743094; active = well fitted activation curve with a large enough effect in the signal ratio in the repeat runs, not every such curve was filed as active; the % refers to the signal ratio). The essentials: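 Fluorescence-based beta-lactamase readout in HEK293H PPARg UAS-bla cells after 17 h compound exposure (37C) and 1 h B/G FRET substrate incubation at room temperature.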

For experiment [5] the target is unchanged. Description: qHTS assay to identify small molecule antagonists of the peroxisome proliferator-activated receptor gamma (PPARg) signaling pathway (AID 743191; calls by dose curve; note: series mostly up to about 63 µM; nearly all actives have a fitted effect of over 30% in size). In outline:
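GeneBLAzer PPARg UAS-bla HEK293H cells, 5 h post-plating, exposed to compounds 17 h at 37C. LiveBLAzer B/G FRET substrate added for 1 h at room temperature; beta-lactamase reporter read by fluorescence intensity.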

Experiment [6] can be described thus: qHTS assay to identify small molecule antagonists of the peroxisome proliferator-activated receptor gamma (PPARg) signaling pathway - cell viability counter screen (AID 743194). Note: nearly all actives have a fitted effect of over 55% in size. The essentials:
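Cytotoxicity counter screen in PPARg-bla HEK293H cells, same wells as reporter assay. Compounds plus 50 nM rosiglitazone (final) for 17 h at 37 C, then viability read by CellTiter-Glo luminescence.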

Experiment [7] is described as follows: qHTS assay for small molecule agonists of the antioxidant response element (ARE) signaling pathway (AID 743202; active = well fitted activation curve with a large enough effect in the signal ratio in the repeat runs, not every such curve was filed as active; the % refers to the signal ratio). The essentials:
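HepG2 ARE-bla reporter line, 2,000 cells/well; 5 h preincubation 37 C/5% CO2; compound (DMSO) 16 h 37 C; B/G FRET substrate 2 h RT; fluorescence intensity.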

A short description of experiment [8]: qHTS assay for small molecule agonists of the antioxidant response element (ARE) signaling pathway - cell viability counter screen (AID 743203; calls by dose curve; note: nearly all actives have a fitted effect of over 55% in size). The essentials: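 Parallel cytotoxicity read-out for the ARE-bla screen: HepG2 reporter cells, 16 hrs with compounds, then CellTiter-Glo luminescence.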
The nature of experiment [9]: qHTS assay for small molecule activators of the heat shock response signaling pathway - cell viability counter screen (AID 743209). Note: nearly all actives have a fitted effect of over 50% in size. In outline: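 To flag cytotoxic compounds, HSE-bla HeLa cells plated at 1500 cells/well were dosed for 5 h at 37 C, followed by the reporter FRET read and then CellTiter-Glo, with luminescence recorded 30 min after reagent addition.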
A short description of experiment [10]: qHTS assay for small molecule activators of the heat shock response signaling pathway (AID 743210; active = well fitted activation curve with a large enough effect in the signal ratio in the repeat runs, with a control signal flat, not every such curve was filed as active; the % refers to the signal ratio; note: series mostly up to about 63 µM). In outline: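 Beta-lactamase reporter read-out: FRET substrate fluorescence after 2.5 h at RT, following 5 h compound treatment at 37 C of HeLa cells carrying HSE-driven bla reporter; quantitative HTS format.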

Values joined by “and” are separate entries in the source; they are usually repeats but may differ in a detail not shown here. Equal entries are not always repeated. Inconclusive results are not listed. Active and inactive are the calls of the source. Unless noted, calls come from the whole dose curve; as a rule, active = well fitted curve in the direction sought with a large enough effect in the repeat runs; inconclusive = weak or mixed curves; inactive = no such curve, though single readings can be large; an effect the other way counts as inactive or inconclusive.

Chain of Aryl hydrocarbon receptor (Homo sapiens) (P35869 whole entry, looked up): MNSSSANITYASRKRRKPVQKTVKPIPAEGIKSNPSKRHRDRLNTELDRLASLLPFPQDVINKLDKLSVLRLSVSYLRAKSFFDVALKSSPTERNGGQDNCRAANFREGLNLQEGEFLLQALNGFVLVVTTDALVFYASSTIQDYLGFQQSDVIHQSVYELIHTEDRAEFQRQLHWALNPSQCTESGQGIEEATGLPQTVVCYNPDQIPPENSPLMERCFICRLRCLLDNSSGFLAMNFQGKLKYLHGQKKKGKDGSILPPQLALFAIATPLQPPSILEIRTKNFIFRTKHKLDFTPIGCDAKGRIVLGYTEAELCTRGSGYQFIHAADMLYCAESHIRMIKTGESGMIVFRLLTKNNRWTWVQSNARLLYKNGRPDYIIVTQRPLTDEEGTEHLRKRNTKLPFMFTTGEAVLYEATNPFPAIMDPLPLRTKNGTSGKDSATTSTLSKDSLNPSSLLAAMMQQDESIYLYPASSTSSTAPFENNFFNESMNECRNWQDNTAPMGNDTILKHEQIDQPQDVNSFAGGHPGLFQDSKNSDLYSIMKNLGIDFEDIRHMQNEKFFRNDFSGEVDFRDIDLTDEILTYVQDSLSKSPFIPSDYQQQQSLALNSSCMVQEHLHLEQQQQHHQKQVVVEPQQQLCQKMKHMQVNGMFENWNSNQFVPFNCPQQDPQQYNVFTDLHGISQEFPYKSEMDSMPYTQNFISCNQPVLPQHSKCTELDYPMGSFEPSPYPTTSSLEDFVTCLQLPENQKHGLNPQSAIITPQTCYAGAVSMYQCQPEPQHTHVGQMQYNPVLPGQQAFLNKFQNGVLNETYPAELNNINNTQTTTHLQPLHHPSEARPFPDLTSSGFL
Chain of Peroxisome proliferator-activated receptor gamma (Homo sapiens) (P37231 whole entry, looked up): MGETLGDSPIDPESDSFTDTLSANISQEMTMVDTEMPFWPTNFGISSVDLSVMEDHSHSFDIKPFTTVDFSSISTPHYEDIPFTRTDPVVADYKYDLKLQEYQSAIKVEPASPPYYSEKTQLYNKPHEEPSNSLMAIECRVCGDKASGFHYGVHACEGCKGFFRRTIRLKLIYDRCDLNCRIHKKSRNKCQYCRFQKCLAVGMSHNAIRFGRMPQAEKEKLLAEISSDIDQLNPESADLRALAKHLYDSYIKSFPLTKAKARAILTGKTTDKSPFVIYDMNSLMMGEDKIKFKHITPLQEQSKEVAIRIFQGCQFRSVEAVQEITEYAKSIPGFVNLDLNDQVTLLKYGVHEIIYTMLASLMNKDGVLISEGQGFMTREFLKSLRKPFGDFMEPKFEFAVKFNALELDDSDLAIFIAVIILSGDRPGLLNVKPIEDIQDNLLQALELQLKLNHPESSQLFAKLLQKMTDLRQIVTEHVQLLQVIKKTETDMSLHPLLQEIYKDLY

In the case of `CN(C)C(=O)Nc1cccc(C(F)(F)F)c1`, the Potency result in experiment [1], in experiment [2], in [5], in experiment [7], in experiment [8] and in [9] was “inactive” throughout. The Potency entry in experiment [10] is “inactive”. The molecule was classed as inactive in [3], in [4] and in [6].

Regarding `O=C(O)COc1ccccc1`, the Potency entry in experiment [1], in experiment [2], in [5], in [7], in experiment [8] and in experiment [9] was “inactive” in each case. In [10], the Potency entry is “inactive”. The call in [3], in experiment [4] and in experiment [6] was inactive.

Take `OCc1ccco1`: the Potency result in experiment [1], in experiment [2], in experiment [5], in experiment [7], in experiment [8] and in [9] was “inactive” throughout. The Potency entry in [10] is “inactive”. Further, the call in [3], in experiment [4] and in experiment [6] was inactive.

Take `CN(C)C(=O)Cl`: the Potency result in experiment [1], in experiment [2], in experiment [5], in [7], in [8] and in [9] was “inactive” in each case. The Potency result in experiment [10] was “inactive”. Also, the result in experiment [3], in [4] and in experiment [6] was inactive.

As for `c1ccc2c(c1)CCCC2`, the Potency result in experiment [1], in [2], in [5], in experiment [7], in [8] and in experiment [9] was “inactive” throughout. Moreover, the Potency entry in [10] is “inactive”. The molecule was classed as inactive in [3], in experiment [4] and in [6].

As to `OC[C@@H](O)[C@H]1O[C@@H]2O[C@H](C(Cl)(Cl)Cl)O[C@@H]2[C@H]1O`, the Potency entry in experiment [1], in experiment [2], in experiment [5], in experiment [7], in experiment [8] and in experiment [9] was “inactive” each time. Moreover, the Potency entry in [10] was “inactive”. Also, the result in experiment [3], in experiment [4] and in experiment [6] was inactive.

Turning to `N#CN=C(N)N`, the Potency result in experiment [1], in experiment [2], in experiment [5], in experiment [7], in experiment [8] and in experiment [9] was “inactive” in each case. Moreover, the Potency entry in [10] is “inactive”. For the same molecule, the call in [3], in [4] and in [6] was inactive.

As for `CCNc1nc(Cl)nc(NC(C)C)n1`, the Potency entry in experiment [1], in experiment [2], in experiment [5], in [7], in [8] and in experiment [9] was “inactive” in each case. For the same molecule, in experiment [10], the Potency result was “inactive”. Also, the outcome in [3], in [4] and in experiment [6] was inactive.

Take `ClC(Cl)c1ccccc1`: the Potency entry in experiment [1], in experiment [2], in [5], in [7], in experiment [8] and in experiment [9] was “inactive” in each case. For the same molecule, in experiment [10], the Potency result is “inactive”. The molecule was called inactive in experiment [3], in [4] and in experiment [6].

Consider `CNC(=O)O/N=C(\SC)C(=O)N(C)C`, for which the Potency result in [1], in experiment [2], in [5], in experiment [7], in experiment [8] and in experiment [9] was “inactive” each time. Further, in experiment [10], the Potency result was “inactive”. The molecule was classed as inactive in experiment [3], in [4] and in [6].

As to `CCOP(=S)(OCC)Oc1ccc([N+](=O)[O-])cc1`, the Potency result in experiment [1], in experiment [5], in experiment [7], in experiment [8], in [9] and in experiment [10] was “inactive” each time. In addition, in [2], the Potency was 31 µM (active) and 10.6 µM (active). Moreover, the molecule was called inactive in experiment [3], in experiment [4] and in experiment [6].

In the case of `Nc1ncc([N+](=O)[O-])s1`, the Potency result in experiment [1], in experiment [2], in experiment [5], in experiment [7], in experiment [8] and in [9] was “inactive” throughout. Also, the Potency entry in experiment [10] is “inactive”. For the same molecule, the result in experiment [3], in experiment [4] and in [6] was inactive.

For `Cc1cc(O)ccc1Cl`, the Potency result in experiment [1], in experiment [2], in experiment [5], in experiment [7], in experiment [8] and in experiment [9] was “inactive” in each case. In addition, in experiment [10], the Potency result was “inactive”. In addition, the call in experiment [3], in experiment [4] and in [6] was inactive.

`CN(C)C(=O)C(c1ccccc1)c1ccccc1`: the Potency result in experiment [1], in experiment [2], in experiment [5], in experiment [7], in experiment [8] and in [9] was “inactive” in each case. The Potency entry in experiment [10] was “inactive”. Moreover, the molecule was called inactive in [3], in [4] and in [6].

Turning to `Cc1cccc(C)c1NC(=O)CN1CCCC1=O`, the Potency entry in experiment [1], in experiment [2], in experiment [5], in experiment [7], in experiment [8] and in experiment [9] was “inactive” throughout. The outcome in [3], in [4] and in [6] was inactive.

`C=CC#N`: the Potency entry in [1], in experiment [2], in experiment [5], in experiment [7], in experiment [8] and in experiment [9] was “inactive” each time. The Potency entry in [10] is “inactive”. Further, the molecule was classed as inactive in experiment [3], in [4] and in experiment [6].

Regarding `CCCCC(CC)C(=O)Cl` (centres undefined), the Potency result in experiment [1], in experiment [2], in experiment [5], in experiment [7], in [8] and in experiment [9] was “inactive” throughout. Further, the Potency result in experiment [10] is “inactive”. For the same molecule, the molecule was called inactive in [3], in experiment [4] and in [6].

For `CCCOC(=O)c1ccccc1C(=O)OCCC`, the Potency entry in [1], in [2], in [5], in experiment [7], in [8] and in experiment [9] was “inactive” in each case. In addition, the Potency result in [10] is “inactive”. In addition, the molecule was classed as inactive in experiment [3], in experiment [4] and in experiment [6].

For `O=C/C=C/c1ccccc1`, the Potency result in experiment [1], in experiment [2], in experiment [5], in experiment [7], in experiment [8] and in [9] was “inactive” each time. Moreover, the Potency result in [10] was “inactive”. The outcome in experiment [3], in experiment [4] and in experiment [6] was inactive.

Take `COc1nc(NC(C)C)nc(NC(C)C)n1`: the Potency entry in experiment [1], in experiment [2], in [5], in experiment [7], in experiment [8] and in [9] was “inactive” throughout. Besides, in experiment [10], the Potency result was “inactive”. Besides, the call in experiment [3], in experiment [4] and in [6] was inactive.

Regarding `C[C@H]1C(=O)O[C@@H]2CCN3CC=C(COC(=O)[C@](C)(O)[C@]1(C)O)[C@H]23`, the Potency result in [1], in [2], in experiment [5], in experiment [7], in experiment [8] and in [9] was “inactive” in each case. In addition, the Potency result in experiment [10] is “inactive”. Further, the result in experiment [3], in experiment [4] and in experiment [6] was inactive.

With `COP(=S)(OC)Oc1ccc(SC)c(C)c1`, the Potency entry in experiment [1], in experiment [5], in experiment [7], in experiment [8], in [9] and in [10] was “inactive” throughout. For the same molecule, the Potency in experiment [2] is 26.6 µM (active) and 30.3 µM (active) and 24.3 µM (active). Further, the molecule was called inactive in experiment [3], in experiment [4] and in experiment [6].

Take `CCSC(=O)N1CCCCCC1`: the Potency entry in experiment [1], in experiment [2], in experiment [5], in experiment [7], in experiment [8] and in experiment [9] was “inactive” in each case. The Potency entry in experiment [10] is “inactive”. Besides, the outcome in experiment [3], in [4] and in experiment [6] was inactive.

Values taken from PubChem BioAssay (Tox21).
